# Measured values as given in PubChem BioAssay AID485270 (The Scripps Research Institute Molecular Screening Center, 2010).
# In all, about 330,000 compounds went through this assay and about 5,800 (1.8%) were called active. Many of the other results were omitted from the sample, so actives are more common in it than they were. Values without a mark were called inactive. No stated cut-off is given here; in the data, active means inhibition mostly above about 38% (no sharp cut-off); inactive means mostly below about 40%.
# Target: Orexin/Hypocretin receptor type 1 (Homo sapiens) (UniProt O43613)
# Sequence (O43613 whole entry, looked up): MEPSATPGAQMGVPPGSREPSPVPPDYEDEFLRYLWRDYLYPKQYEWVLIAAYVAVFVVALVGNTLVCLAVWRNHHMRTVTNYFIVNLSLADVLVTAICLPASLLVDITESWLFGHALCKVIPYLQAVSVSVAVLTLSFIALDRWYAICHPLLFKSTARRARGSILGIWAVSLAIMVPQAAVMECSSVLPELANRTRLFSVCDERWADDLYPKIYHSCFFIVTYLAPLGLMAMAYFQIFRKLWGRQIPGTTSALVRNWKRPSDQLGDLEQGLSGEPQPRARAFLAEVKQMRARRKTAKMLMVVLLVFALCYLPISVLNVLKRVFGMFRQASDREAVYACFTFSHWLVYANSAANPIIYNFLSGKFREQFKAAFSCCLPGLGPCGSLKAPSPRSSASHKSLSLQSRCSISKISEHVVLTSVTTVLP
# Test: antagonists of human orexin 1 receptor (OX1R) (AID 485270);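 further: 0% = agonist challenge alone and 100% = reference antagonist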
# Settings: OX1R-expressing cells, FRET antagonist read-out; at 6.6 µM; active compounds read high
row,SMILES,inhibition
1,COc1ccc(S(=O)(=O)N(C)C[C@@H]2Oc3ccc(NC(=O)Nc4c(C)noc4C)cc3C(=O)N([C@H](C)CO)C[C@@H]2C)cc1,5.98%
2,O=C(Nc1cccc2cccnc12)c1cccc(Cl)c1,61.5% (active)
3,O=C1OCCN1C(=O)[C@H]1[C@H](c2ccccc2)C(c2ccc(F)cc2)=NN1c1ccccc1,5.3%
4,COc1ccc2sc(-c3ccc(N(C)C)cc3)c(-c3ccc4cc[nH]c4c3)c2c1,9.19%
5,COc1ccc(CCNC(=O)Cn2c(=O)n(CC3CCCO3)c(=O)c3ccccc32)cc1OC (stereo not drawn),7.5%
6,C=CC[C@@H](CC(=O)N[C@H](CO)Cc1ccccc1)C(=O)N[C@@H](COC(=O)[C@@H](CC=C)Cc1ccc(F)cc1)Cc1c[nH]c2ccccc12,5.38%
7,O=C(COC(=O)c1ccc(Br)o1)NC12CC3CC(CC(C3)C1)C2,1.86%
8,C=CCC[C@H](Cc1ccc(F)cc1)C(=O)OC[C@@H](Cc1c[nH]c2ccccc12)NC(=O)[C@H](CC=C)CC(=O)N[C@H](CO)Cc1ccccc1,3.33%
9,COc1ccc2nc3n(c(=O)c2c1)-c1cc(C)ccc1C(=O)NC3Cc1ccc(O)cc1 (stereo not drawn),4.12%
10,O=C(Cn1cnc2c(OCc3ccccc3)ncnc21)NCc1nc2ccccc2[nH]1,14.3%
11,CCn1nnc2cc(C(=O)Nc3ccc(C(=O)OC(C)C)cc3)ccc21,16.8%
12,O=C(Nc1cccc2cccnc12)c1cccc(N2C(=O)CCC2=O)c1,92.7% (active)
13,O=[N+]([O-])c1ccc(NCCCN2CCOCC2)c(Cl)c1,10.8%
14,CC(=O)c1c(C)[nH]c(C(=O)COC(=O)c2cccc(S(=O)(=O)N(C)c3ccccc3)c2)c1C,69.6% (active)
15,CC(C)OC(=O)c1cc(NC(=O)C2C3CCC(O3)C2C(=O)O)cc(C(=O)OC(C)C)c1 (stereo not drawn),8.17%
16,CN(Cc1ccc(F)cc1)C(=O)CN1C(=O)c2ccccc2S1(=O)=O,13.1%
17,Cc1ccccc1-n1cc(CNC(=O)C2CCC(=O)N(C3CC3)C2)cn1 (stereo not drawn),15.2%
18,O=C(c1ccc2c(c1)OCO2)N1CCOCC1,14.4%
19,Cc1ccc(CCNC(=O)c2ccc3nc4ccccc4c(=O)n3c2)cc1,-3.55%
20,CCc1noc(C)c1C(=O)Nc1nc2ccc(OC)cc2s1,25.1%
21,COc1ccc(-c2cc3ncccc3cn2)cc1,21.6%
22,COc1ccccc1/C=C1\SC(=O)N(CCC(=O)N(C)C2CCS(=O)(=O)C2)C1=O (stereo not drawn),16.6%
23,COc1ccc(N2CCN(C(CNS(=O)(=O)c3ccc(C)cc3)c3ccccc3)CC2)cc1 (stereo not drawn),6.01%
24,S=c1[nH]nc(-c2cc(-c3ccccc3)n[nH]2)n1/N=C/c1c2ccccc2cc2ccccc12,117% (active)

row,SMILES,inhibition
1,O=C(Cc1c(F)cccc1Cl)Nc1ccc(-n2cnnn2)cc1,3.25%
2,COc1ccc(NC(=O)Nc2ccc3c(c2)C(=O)N([C@H](C)CO)C[C@H](C)[C@@H](CN(C)C(=O)Nc2ccc4c(c2)OCO4)O3)cc1,8.87%
3,COc1cc(OC)cc(C(=O)NNC(=O)Cc2cccs2)c1,1.69%
4,Cn1cnnc1Sc1ccc(S(C)(=O)=O)cc1[N+](=O)[O-],95.8% (active)
5,CN(CCc1ccccc1)C(=O)c1cccc(NC(=O)Cc2ccc([N+](=O)[O-])cc2)c1,14.3%
6,O=[n+]1c2c(n([O-])c3cc(Br)ccc31)CCC2,66% (active)
7,COc1ccc(OC)c(NC(=O)CN(C)CCOc2ccc(Br)cc2)c1,38.8% (active)
8,CC[C@]1(C(=O)OC)[C@H]2C(=O)N(C)C(=O)[C@H]2[C@H]2CN(C)C(=NCc3ccccc3)N21,2.73%
9,COCCCNC(=O)CC1C[C@H](C(=O)N2CCCCC2)[C@@]2(CCc3ccccc3)c3[nH]c4ccccc4c3CCN2C1=O (stereo partly drawn),2.77%
10,O=C(CCc1ccccc1)Nc1ncc([N+](=O)[O-])s1,52.7% (active)
11,CC(=O)O[C@H]1c2ccccc2-c2ccccc2[C@@H]1OC(C)=O,1.8%
12,Cn1nccc1C(=O)NC1CCCc2c1cnn2-c1ccccc1F (stereo not drawn),26.4%
13,O=C(COC(=O)c1ccc(F)cc1)Nc1ccc2c(c1)OCO2,7.07%
14,CCN(C(=O)CSc1cccc[n+]1[O-])c1ccccc1,0.91%
15,C[C@H](CO)N1C[C@H](C)[C@H](CN(C)C(=O)Nc2ccc(C(F)(F)F)cc2)Oc2c(NC(=O)c3ccncc3)cccc2C1=O,12.5%
16,O=C(NNC(=O)C1CCCC1)c1ccc(F)cc1,7.91%
17,O=C(Cc1ccccc1)N1CCN(S(=O)(=O)c2ccc([N+](=O)[O-])cc2)CC1,88.8% (active)
18,O=C(COC(=O)c1cccc(Cl)c1)NC(=O)NCc1ccccc1,4.12%
19,COc1ccccc1-c1nnc2n1N=C(c1ccc(OC(F)F)c(OCC3CC3)c1)CS2,9.14%
20,COc1ccc(-c2cc(C(=O)N(C)Cc3ccccc3)c3ccccc3n2)cc1,1.22%
21,COC(=O)c1sccc1NS(=O)(=O)c1ccc(F)cc1F,-2.44%
22,CN(C(=O)c1cccc(NC(=O)Cc2ccc([N+](=O)[O-])cc2)c1)C1CCC1,2.95%
23,CC[C@]1(C(=O)OC)[C@H]2C(=O)N(Cc3ccccc3)C(=O)[C@H]2[C@H]2CN=C(SCc3ccc(C#N)cc3)N21,4.34%
24,Cc1ccccc1SCC(=O)OCC(=O)N1CC(=O)Nc2ccccc21,0.4%
